Here are results for 69 sequences from PubChem BioAssay AID1508600 (Functional Genomics Laboratory (NCATS/FGL), 2020).

About 3,700 (7%) of roughly 53,000 sequences were called active. The entries come from a sample that favours actives as a whole. Unmarked numbers belong to inactive results.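 Rule for the calls: active = gene knockdowns whose robust z-score for IL-1 alpha signal is at least 2 or at most -2, so actives lie on both sides; inactive = the rest.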

This experiment in a line: Components of the Cytosolic LPS Sensing Pathway: Gene Identification via Genome-wide siRNA Screen.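 Note: robust z of the log signal after scaling to non-targeting control siRNA wells of the plate.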 The following applies: RAW264.7 macrophages, IL-1a HTRF, actives lie on both sides, screened at 100 nM (by protocol), cells primed 5 h with Pam3CSK4 first. The method in brief: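 IL-1a HTRF of supernatants after 24 hour LipidA transfection of Pam3CSK4-primed (5 hours) RAW264.7 cells, 48h post-siRNA transfection (100 nM). Scores: percent of plate negative-control median, then log-based robust z-score.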
A general note: Time-resolved FRET reads energy transfer from a long-lived donor to a nearby acceptor.
For GGCUCAAGGAACAUGAGGCTT against Gtsf2, the z-score is -0.0452.

For the sequence GGCAGACUGCUGACAUAUGTT against Cd37, the z-score is -2.44 (active).

GCUUCAUGGAUGCAAUUGATT against Adhfe1: the z-score is -0.659.

In the case of GGACCUUGUACCCAUUCCUTT against Prr5, the z-score was 1.01.

Take GGAGGUGGAACUGCUGUAUTT against Fam180a: the z-score is -0.257.

With GGAAGAUUAUAUUGAGAGATT against Bnip3, the z-score is 1.11.

As to GCUAACUGCCUUGGGAAGATT against Lyl1, the z-score is 2.57 (active).

Regarding GGAUGAAGAACUGAAAUCUTT against Unc13b, the z-score is 0.167.

Turning to CGCAUUUUAGUUCAUCUGUTT against Sowahb, the z-score is -0.669.

For GGACACUAUGACGGAAGUATT against Apoe, the z-score was -1.13.

As to GGGUGAAGAGAGAUGAAAATT against Krt82, the z-score is 1.64.

Regarding GCUAAGACACGAUAAACUUTT against Yes1, the z-score is 1.34.

Consider GGUUUUUCUUCUGCUGGUGTT against Olfr1256, for which the z-score was 1.64.

In the case of GCCCUCCUUAUAGCUUAAUTT against Asic3, the z-score is -2.2 (active).

As to GGUUCUGCCAUGGAGGAAUTT against Svs5, the z-score was 0.0746.

As to GGCCUACGUGCUAAACAUCTT against Atp1b1, the z-score was 1.77.

In the case of GCUAAGCACAAUGUGUACATT against Dus4l, the z-score is -0.633.

Consider “GGUCCAUUGCUAAAGACUGTT against Tcf19”, for which the z-score was 0.0971.

With CCUACCAUACCAUGAGCAGTT against Pou4f3, the z-score was 1.52.

Take GGGAUUGGGUAUUUUUUAGTT against B4galt1: the z-score is -0.432.

On to GGACUUCAGUUACAACCGGTT against Nr1h3, for which the z-score was -0.174.

Turning to GGAAUGAUAGAAAAUGGACTT against Gvin1, the z-score was -2.16 (active).

As for GCUCAAAUUGAGUCCUUAUTT against Ccdc122, the z-score was -0.548.

For “CCCUGAACCCUAACAUCACTT against Tcirg1”, the z-score is 0.593.

For the sequence GCCGUUCCCAUUAUCGUUUTT against Tmem87a, the z-score was -0.693.

Consider “GGUGCUGAAGAAGCACCAUTT against Stat5a”, for which the z-score was 0.271.

Consider GGUGAAGAAAGCGGAAAAGTT against Cstf3, for which the z-score was -0.19.

Regarding GGGUUGUUGAGACUUCCACTT against Hmbs, the z-score was 2.79 (active).

GGCAGACUCUGCCUACUUATT against Utf1: the z-score is 1.01.

For GGAUGGACUAAAUGAUGAUTT against Ythdf2, the z-score is -0.00923.

For the sequence GAUGUACGAUCUGGUGGUGTT against Exosc6, the z-score is 2.73 (active).

In the case of GGCCUUCAAGUGCAUGAUGTT against Yaf2, the z-score was -1.65.

Turning to GGGUAGGAAACAAACACAGTT against Cox11, the z-score is -0.234.

As for GGAUUCAAAGCUUCCUUUATT against Eras, the z-score is 0.115.

Consider GGACCACCGUGAUCAACAUTT against Ifitm2, for which the z-score is 0.215.

Regarding GCCGUCUCUGUGUCACAAATT against Sirt1, the z-score was -2.19 (active).

For the sequence GGGUUCUGUGUAAAUGUAUTT against Gzma, the z-score is 0.203.

For the sequence CCCUGUAAGGUUGAUUGUGTT against Oog3, the z-score was 0.535.

Take CCAAAAUCGGGAAAGGAAATT against Ldb2: the z-score is -0.00816.

For the sequence GGUUCUGACUUGAGAAAACTT against Clba1, the z-score was 1.41.

As for CGGUGAUGGUUCAUUUGCATT against Zmiz2, the z-score was 1.36.

Regarding GGUGUAUUGAGCUAAACAUTT against Rnft2, the z-score was -0.344.

For GGGCCAUUGUCAAGGUGAUTT against Olfr632, the z-score is -0.408.

As to GGUGGUAUCUGUAUUCUAUTT against Olfr1106, the z-score was 2.6 (active).

Regarding GGUGACAGAUUCUUUGAGGTT against Tti2, the z-score was 0.704.

Consider CCAUUCAAUGGUAACUGAATT against Olfr229, for which the z-score was -0.382.

Consider GUAGUUGUUCUGAGAAAUCTT against Krtap19-2, for which the z-score was -0.49.

Regarding GCAUACUUAGGAUACACGCTT against A830005F24Rik, the z-score is -0.647.

GGAGAAAGUGUCCUCUGUGTT against Olfr924: the z-score was -2.41 (active).

In the case of GGAGAAAGUCAUCUUUGAUTT against Cdk5rap2, the z-score is -0.41.

Turning to GGCUACAAGUGGGAAUUCATT against Cmtm2b, the z-score was 1.61.

With GCCGCAUCCACACAUCUCUTT against Daam2, the z-score is 0.465.

Take GCAUGAUAUCAGUGGCAAGTT against Itga11: the z-score was -2.41 (active).

Take GCUGCCACUGGACACAUAATT against 4930591A17Rik: the z-score is -0.0198.

Turning to CCUCAACCGGCAGUUCUUGTT against Uba2, the z-score was -0.574.

For the sequence GGAUUCAUCAUCUACCCGGTT against C1ql4, the z-score is -1.08.

In the case of GCCCAUCAGAUGGCAAGAUTT against Pisd, the z-score was 1.09.

Regarding GGCUGUGACUAUGUUGUGCTT against Top3b, the z-score was -2.15 (active).

In the case of UCCUUGCUGUCCUAACCAUTT against Gpr119, the z-score is 1.64.

Take GCCUCUGAAAGUGUAAUUATT against Ccdc103: the z-score is 0.184.

As to GGGAGAAGGUAAGUGCAUGTT against Golga7b, the z-score was -0.343.

Take GGAAGAAGAUAAAGAGAAATT against Gtf2a1: the z-score was 1.09.

Regarding GGAUUCAGAAGGCCUCAGUTT against Olfr399, the z-score was 0.132.

As for GGAUCAAGCCGAACAGUUCTT against Pigk, the z-score was 2.34 (active).

For CCUGACAGCACUUUGUGGATT against Arhgef4, the z-score is 0.481.

For the sequence GGCAUUCAUGACAAUGGCUTT against Rab1b, the z-score was -1.89.

Consider GCUGCAUUCGGUUACCACUTT against Olfml2b, for which the z-score was 0.677.

Consider GGCCAUGGUUUCAAAAACATT against Rspo2, for which the z-score is -1.33.

With CGUCUAUCUUGGAUUACUATT against Dll1, the z-score was 2.11 (active).
